Results with a measured potency or affinity are listed apart. Active and inactive are the calls of the source.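 The calls were made as follows: active = fitted half-maximal dose no more than twice the top valid tested dose, for compounds that lower signal; inconclusive = fit invalid, or curve flat with activity between -70 and -30; inactive = potency past limit, curve flat within ±30, or signal increasing.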
biological target: NAD-dependent protein deacylase sirtuin-5, mitochondrial (Homo sapiens) (UniProt Q9NXA8); experiment: SIRT5 deacylase inhibitors, dose response, biochemical, fluorescence imaging, cherry-pick, set 6 (AID 720597); details: Purified SirT5, succinyl-peptide-AMC/trypsin fluorescence; series mostly up to 15 µM; activity change, negative = inhibition: at the top concentration;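 also: lower AMC signal can also come from blocking the trypsin step; 0% = median of neutral control wells and -100% = median of positive control wells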
Sequence (Q9NXA8 whole entry, looked up): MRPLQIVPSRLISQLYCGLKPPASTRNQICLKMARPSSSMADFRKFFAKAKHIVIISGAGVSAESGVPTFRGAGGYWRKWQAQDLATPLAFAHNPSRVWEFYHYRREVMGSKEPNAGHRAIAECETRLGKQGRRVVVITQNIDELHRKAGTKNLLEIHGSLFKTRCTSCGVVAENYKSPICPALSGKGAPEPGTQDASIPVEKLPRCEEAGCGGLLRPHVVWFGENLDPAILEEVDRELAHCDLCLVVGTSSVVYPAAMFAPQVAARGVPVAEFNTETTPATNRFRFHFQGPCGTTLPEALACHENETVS

Activity change, negative = inhibition, inactive:
COc1ccc(S(=O)(=O)Nc2ccc3c(c2)C(=O)N([C@H](C)CO)C[C@H](C)[C@@H](CN(C)Cc2ccc(Oc4ccccc4)cc2)O3)cc1 -5.05%, C[C@H](CO)N1C[C@H](C)[C@H](CN(C)Cc2ccc(-c3ccccc3)cc2)OCc2ccccc2-c2ccccc2C1=O -17.1%, Cc1ccc(S(=O)(=O)N(C)C[C@@H]2Oc3ncc(C#Cc4ccc(C(F)(F)F)cc4)cc3C(=O)N([C@H](C)CO)C[C@@H]2C)cc1 18.9%, Cc1ccc(-c2ccc3c(c2)O[C@@H](CN(C)Cc2ccccc2)[C@@H](C)CN([C@@H](C)CO)S3(=O)=O)cc1 -12.1%, O=C(CCN1CCCCC1)N[C@@H]1CC[C@H](CC(=O)N2CCC(Cc3ccccc3)CC2)O[C@H]1CO -2.36%, Cc1ccc(-c2cnc3c(c2)C(=O)N([C@H](C)CO)C[C@H](C)[C@@H](CN(C)Cc2ccccc2F)O3)cc1 5.4%, C[C@@H]1CN([C@@H](C)CO)S(=O)(=O)c2ccc(C#Cc3cccc(F)c3)cc2O[C@@H]1CN(C)S(=O)(=O)c1ccccc1F 3.7%, COc1cccc(S(=O)(=O)N(C)C[C@@H]2Oc3cc(C4=CCCCC4)ccc3S(=O)(=O)N([C@H](C)CO)C[C@@H]2C)c1 18.7%, O=C(Nc1cc(F)ccc1F)N1C[C@@H]2[C@H](c3ccccc31)[C@H](CO)N2Cc1ccncc1 6.42%, COc1cccc(-c2cn(CC[C@@H]3CC[C@H](NC(=O)CC4CC4)[C@@H](CO)O3)nn2)c1 -2.95%, C[C@H]1CCCCO[C@H](CN(C)C(=O)Nc2ccc(C(F)(F)F)cc2)[C@@H](C)CN([C@@H](C)CO)C(=O)c2cc(NS(=O)(=O)c3ccc(Cl)cc3)ccc2O1 -6.61%, COc1cccc(NC(=O)N2CC(=O)N3[C@H](CO)[C@H](c4ccc(C#CCC5CCCC5)cc4)[C@H]3C2)c1 24.2%, C[C@H]1CN([C@@H](C)CO)C(=O)c2cc(C#CCC3CCCC3)cnc2O[C@H]1CN(C)C(=O)c1cnccn1 -15.1%, CC(C)CC#Cc1ccc2c(c1)O[C@H](CN(C)S(=O)(=O)c1cccc(F)c1)[C@@H](C)CN([C@@H](C)CO)S2(=O)=O 23%, COc1ccccc1NC(=O)N[C@H]1CC[C@@H](CCNS(=O)(=O)c2ccc(F)cc2)O[C@@H]1CO -3.7%, C[C@H]1CN([C@@H](C)CO)C(=O)Cc2cc(NC(=O)Nc3ccc(C(F)(F)F)cc3)ccc2O[C@H]1CN(C)Cc1ccc(C(=O)Nc2ccccc2N)cc1 4.98%, COc1ccc([Si](C)(C)[C@@H]2[C@@H](CCO)O[C@]3(C(=O)N(Cc4cccc(NC(C)=O)c4)c4ccccc43)[C@H]2C)cc1 -7.91%, Cc1noc(C)c1NC(=O)Nc1cccc2c1O[C@@H](CN(C)Cc1ccc(Oc3ccccc3)cc1)[C@H](C)CN([C@H](C)CO)C2=O -7.07%, O=C(NCC[C@H]1CC[C@@H](NC(=O)C2CC2)[C@@H](CO)O1)c1cc(Cl)cc(Cl)c1 -11.4%, COc1ccc(S(=O)(=O)Nc2ccc3c(c2)C(=O)N([C@@H](C)CO)C[C@@H](C)[C@H](CN(C)Cc2ccc(C(F)(F)F)cc2)OCCCC[C@@H](C)O3)cc1 -24.5%, COc1cccc(CNC(=O)C[C@H]2CC[C@H]3[C@H](COc4ccc(NS(=O)(=O)c5ccccc5F)cc4C(=O)N3C)O2)c1 2.21%, CC(C)NC(=O)NCC[C@H]1CC[C@@H](NS(=O)(=O)c2ccc(-c3ccccc3)cc2)[C@H](CO)O1 -21.9%, C[C@@H]1CN([C@H](C)CO)C(=O)Cc2cc(NS(=O)(=O)c3ccc(F)cc3)ccc2O[C@H]1CN(C)Cc1ccc(C(F)(F)F)cc1 -21.2%, CCCC#Cc1ccc([C@H]2[C@@H](CO)N3CCCCN(S(=O)(=O)Cc4ccccc4)C[C@H]23)cc1 -4.47%, C[C@@H]1CN([C@@H](C)CO)C(=O)c2cc(NS(=O)(=O)c3cccs3)ccc2O[C@@H](C)CCCCO[C@@H]1CN(C)Cc1ccc(C(F)(F)F)cc1 -16.5%, CCCC(=O)Nc1ccc2c(c1)OC[C@H](C)N(Cc1ccccc1)C[C@H](C)[C@H](OC)CN(C)C2=O -11.7%, COc1ccc(NC(=O)N(C)C[C@@H]2Oc3cc(C#CCC(C)C)ccc3S(=O)(=O)N([C@@H](C)CO)C[C@@H]2C)cc1 -5.11%, CCCc1c(C)nc2ccc(Br)cc2c1SCCC(=O)O -14.8% [at 13.5 µM], C[C@H]1CN([C@@H](C)CO)C(=O)c2ccccc2-c2ccccc2CO[C@@H]1CN(C)C(=O)Nc1ccccc1C(F)(F)F 7.56%, Cc1ccc(S(=O)(=O)N(C)C[C@H]2OCc3ccccc3-c3c(n(C)c4ccccc34)C(=O)N([C@H](C)CO)C[C@H]2C)cc1 23.8%, Cc1ccc(S(=O)(=O)Nc2ccc3c(c2)C(=O)N([C@H](C)CO)C[C@@H](C)[C@H](CN(C)C(=O)Nc2ccc(F)cc2)OCCCC[C@H](C)O3)cc1 -3.75%, C[C@@H]1CN([C@@H](C)CO)S(=O)(=O)c2ccc(/C=C/c3ccccc3)cc2O[C@H]1CN(C)C(=O)NC1CCCCC1 22.6%, C[C@@H]1CN([C@H](C)CO)C(=O)c2cc(NS(=O)(=O)c3ccc(F)cc3)ccc2O[C@@H](C)CCCCO[C@@H]1CN(C)S(=O)(=O)c1ccc(Cl)cc1 2.61%, COc1ccc(S(=O)(=O)N(C)C[C@H]2OCCCC[C@H](C)Oc3ccc(NS(=O)(=O)c4ccc(C)cc4)cc3C(=O)N([C@@H](C)CO)C[C@H]2C)cc1 -15.3%, O=C(Nc1cc(F)ccc1F)N1CC(=O)N2[C@@H](CO)[C@@H](c3ccc(C#CC4CCCCC4)cc3)[C@@H]2C1 -15.7%, COc1ccc(S(=O)(=O)N(C)C[C@@H]2OCCCC[C@@H](C)Oc3ccc(NS(=O)(=O)c4ccc(F)cc4)cc3C(=O)N([C@@H](C)CO)C[C@@H]2C)cc1 -4.5% [at 16 µM], O=C(NC1CCCCC1)[C@@H]1[C@@H](CO)[C@@H]2Cn3c(cccc3=O)[C@@H]2N1CC1CCCC1 19.3%, C[C@@H]1CN([C@@H](C)CO)C(=O)c2cc(NC(=O)CCN3CCOCC3)ccc2O[C@H]1CN(C)Cc1ccc(C(F)(F)F)cc1 -9.07%, COc1cccc(C(=O)Nc2ccc3c(c2)C(=O)N(C)C[C@H](OC)[C@@H](C)CN(CCc2ccccc2)[C@@H](C)CO3)c1 -22.3%
